Rows were chosen to be rich in hits. Some 2.4% of all compounds tested hit in one or more screens of this group.
Pol eta inh-1 – inhibitors of human DNA polymerase eta; recombinant Pol eta, fluorescent DNA replication assay; Potency, µM (top dose mostly 114 µM), for the others: at the highest dose activity change, negative = inhibition, hits mostly inhibitors; 390,000 compounds, 1.2% hits; AID 588591; note: % is set by controls: 0 for no effect and ±100 for the full control effect
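Fluorescent replication assay: 50 nM final substrate added after a 15 min room-temperature compound preincubation with 10 nM enzyme. Signal taken at 0 min and again at 10 min.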
POLI inh – blocks human DNA polymerase iota activity. Q9UNA4. Pol iota fluorescent replication assay, 10 min. Potency, µM (series often up to 115 µM), for the others: at the top dose activity, negative = inhibition, usual class: inhibitors. 390,000 compounds, 1% hits
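Pol iota at 10 nM preincubated 15 min with compounds at room temperature; reaction started with fluorescent substrate, 50 nM final. Fluorescence read kinetically at 0 and 10 min; buffer-only wells as negative control.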
POLB inh – inhibitors of human DNA polymerase beta; Pol beta primer extension/strand displacement, fluorescence kinetic; Potency, µM (titrated, usually from 114 µM), without a hit: at the highest dose activity change, negative = inhibition, most hits filed as inhibitors; 340,000 compounds, 1.3% hits; note: % is set by controls: 0 for no effect and ±100 for the full control effect
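Human Pol beta at 10 nM; strand-displacement substrate 50 nM final. Compound exposure 15 min at room temperature before start, reaction 10 min at room temperature.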
Pol kappa inh-1 – DNA polymerase kappa (human) inhibition; purified Pol kappa, fluorescent DNA synthesis assay, 10 min; Q9UBT6; 400,000 compounds, 0.53% hits; Potency, µM (series often up to 107 µM), without a hit: at the highest dose activity, negative = inhibition, actives largely listed as inhibitors; note: % is set by controls: 0 for no effect and ±100 for the full control effect
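Kinetic fluorescence readout at 0 and 10 min followed reaction start with substrate at 50 nM final. Beforehand, enzyme (10 nM Pol kappa) stood 15 min with compound at room temperature; buffer-only wells were negative controls.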
TDP1 inh – blocks human tyrosyl-DNA phosphodiesterase 1. Q9NUW8. recombinant TDP1, AlphaScreen DNA substrate cleavage. Potency, µM (titrated, usually from 130 µM), for inactives: at the highest dose activity change, negative = inhibition, hits mostly inhibitors. 350,000 compounds, 0.28% hits; note: % is set by controls: 0 for no effect and ±100 for the full control effect; nearly all actives have a fitted effect of over 40% in size
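Signal: AlphaScreen proximity between streptavidin donor and anti-FITC acceptor beads on intact substrate. Reaction: Tdp1 1 nM, substrate 15 nM final, 5 min RT after 15 min compound preincubation.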
PGK validate – validation of Trypanosoma brucei phosphoglycerate kinase inhibitors; 500 compounds, 79% hits; Potency, µM (titrated, usually from 57.5 µM), for inactives: at the highest dose activity change, negative = inhibition, most hits filed as inhibitors; TbPGK coupled GAPDH assay, Kinase-Glo luminescence; shares compounds with Pol kappa inh-1; note: % is set by controls: 0 for no effect and ±100 for the full control effect; nearly all actives have a fitted effect of over 65% in size
Target sequence (P07378 whole entry, looked up): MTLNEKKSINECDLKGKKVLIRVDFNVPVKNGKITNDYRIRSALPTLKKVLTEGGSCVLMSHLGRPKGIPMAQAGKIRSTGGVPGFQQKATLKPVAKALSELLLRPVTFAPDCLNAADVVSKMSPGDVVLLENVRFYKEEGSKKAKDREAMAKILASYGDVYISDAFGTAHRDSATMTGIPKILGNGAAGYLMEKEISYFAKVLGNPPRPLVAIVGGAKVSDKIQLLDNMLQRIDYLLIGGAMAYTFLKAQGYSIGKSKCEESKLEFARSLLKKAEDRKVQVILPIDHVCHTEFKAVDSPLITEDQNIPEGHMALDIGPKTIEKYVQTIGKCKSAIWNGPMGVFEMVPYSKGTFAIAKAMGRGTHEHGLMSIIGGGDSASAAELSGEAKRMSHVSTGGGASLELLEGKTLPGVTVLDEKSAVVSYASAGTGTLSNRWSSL
Pol iota confirm – Human Pol iota inhibitor confirmatory assay; shares compounds with Pol kappa inh-1; Pol iota primer extension, TAMRA/BHQ fluorescence; Potency, µM, usual class: inhibitors; 1,500 compounds, 77% hits; AID 720496
Pol kappa inh-2 – Pol kappa (human) inhibition, cherry-pick confirmation; shares compounds with Pol eta inh-1; purified Pol-kappa, fluorescent strand-displacement substrate; Potency, µM, usual class: inhibitors; 920 compounds, 76% hits
Pol eta inh-2 – confirmation of human DNA polymerase eta inhibitors | shares compounds with Pol eta inh-1 | Pol eta primer extension, TAMRA/BHQ fluorescence, 10 min | Potency, µM, most hits filed as inhibitors | 2,600 compounds, 64% hits | AID 720502
An asterisk follows results filed as active; ! = a repeat was not active; [ ] = dose if it differs, or a comment. Calls come from the whole dose curve; as a rule, active = well fitted curve in the direction sought with a large enough effect; inconclusive = small, poorly fitted or top-dose-only effect, or another doubt; inactive = no such curve, though single readings can be large; an effect the other way counts as inactive or inconclusive. Potency is the fitted concentration of half-maximal effect.

What do the screens show for `COc1ccccc1NC(=O)Cc1coc2cc(C)ccc12`?
Pol eta inh-1: -5.1%; POLI inh: 15.9%; POLB inh: 14.4%; Pol kappa inh-1: 2.9%; TDP1 inh: -1.4%

What do the screens show for `Cn1c(SCC(=O)Nc2cccc(C(=O)O)c2)nnc1-c1cc2cc(Br)ccc2o1`?
Pol eta inh-1: inconclusive; POLI inh: inconclusive; POLB inh: inconclusive; Pol kappa inh-1: -16.5%; TDP1 inh: -4.8%; Pol iota confirm: inconclusive; Pol eta inh-2: inconclusive

Results for COc1ccc(C(=O)Nc2ccccc2-c2nc(-c3ccc(OC)cc3)no2)cc1 ?
Pol eta inh-1: -13.8%; POLI inh: 32.2%; POLB inh: 0.9%; Pol kappa inh-1: -1.6%; TDP1 inh: 11.4%

How did Cn1c(SCC(=O)Nc2nncs2)nnc1C1CC1 do in these assays?
Pol eta inh-1: 22.4µM*; POLI inh: inconclusive; POLB inh: 6.31µM*; Pol kappa inh-1: inconclusive; TDP1 inh: 8.91µM*; Pol iota confirm: 37.7*; Pol eta inh-2: 30.1*

Results for CC1=C(C#N)c2nc(N)c(C#N)c(C)c2/C1=C\c1ccc(-c2ccccc2C(=O)O)o1 ?
Pol eta inh-1: 7.94µM*; POLI inh: inconclusive; POLB inh: 10µM*; Pol kappa inh-1: 22.4µM*; Pol iota confirm: 42.3*; Pol eta inh-2: 26.9*

What do the screens show for `CCn1cc(C(=O)O)c(=O)c2cc(F)c(N/N=C/c3ccccc3)cc21`?
Pol eta inh-1: 2.51µM*; POLI inh: inconclusive; POLB inh: inconclusive; Pol kappa inh-1: -25.7%; TDP1 inh: 2.7%; Pol iota confirm: 84.4*; Pol eta inh-2: 2.69*

Results for CC/C=C\C/C=C\C/C=C\CCCCCCCC(=O)O ?
Pol eta inh-1: 7.94µM*; POLI inh: 12.6µM*; Pol kappa inh-1: 28.2µM*!; TDP1 inh: 5.01µM*!; Pol iota confirm: 29.9*; Pol kappa inh-2: 9.47*; Pol eta inh-2: 23.9*

What do the screens show for `O=C(O)c1ccc(-n2cccc2/C=C2\SC(=O)N(Cc3ccc(Cl)cc3)C2=O)cc1`?
Pol iota confirm: 42.3*; Pol eta inh-2: 15.1*

Results for O=C1CC(c2ccc(O)c(O)c2)Oc2c1ccc(O)c2O (stereo not drawn) ?
Pol eta inh-1: 0.794µM*; POLI inh: 1.58µM*; POLB inh: 0.398µM*; Pol kappa inh-1: 1.78µM*; PGK validate: 0.919µM*; Pol iota confirm: 3.36*; Pol eta inh-2: 3.38*

What do the screens show for `COc1ccc(C(=O)c2sc3nc(-c4ccccc4)ccc3c2N)cc1OC`?
Pol eta inh-1: inconclusive; POLI inh: inconclusive; POLB inh: 12.6µM*; Pol kappa inh-1: inconclusive; TDP1 inh: -3.1%; Pol iota confirm: inconclusive; Pol eta inh-2: 67.5*

How did O=C1C=C(NCCc2cc(Br)c(O)c(Br)c2)C(=O)c2ncccc21 do in these assays?
Pol eta inh-1: 3.55µM*; POLI inh: 3.16µM*; Pol kappa inh-1: 28.2µM*; Pol iota confirm: 16.8*; Pol kappa inh-2: 23.8*; Pol eta inh-2: 26.9*

What do the screens show for `O=C(O)c1ccc2c3c(cccc13)C(=O)N(c1ccccc1)C2=O`?
Pol eta inh-1: 17.8µM*; POLI inh: 28.2µM*; POLB inh: 20µM*; Pol kappa inh-1: 89.1µM*; Pol iota confirm: inconclusive; Pol kappa inh-2: 11.9*; Pol eta inh-2: 23.9*

What do the screens show for `CC12CCC=CC1C(c1ccc(C(F)(F)F)cc1)N(Cc1ccccc1)C2=O` (stereo not drawn)?
POLI inh: -16.3%; Pol kappa inh-1: -0.6%; TDP1 inh: 0.9%

Results for Cn1c(-c2cccc(Br)c2)cnc1NCc1cccc(F)c1 ?
Pol eta inh-1: -15.6%; POLI inh: 10.9%; POLB inh: 2.4%; Pol kappa inh-1: -6.2%; TDP1 inh: 5.8%

What do the screens show for `COc1ccc(-n2nnnc2SCC(=O)NC2CCS(=O)(=O)C2)cc1` (stereo not drawn)?
Pol eta inh-1: -19.2%; POLI inh: -8.7%; Pol kappa inh-1: -12.5%; TDP1 inh: -1.2%

Results for O=C(O)C1NCc2[nH]cnc2C1c1ccccc1 (stereo not drawn) ?
Pol iota confirm: 59.7*; Pol eta inh-2: inconclusive

What do the screens show for `O=C1CCc2cc(S(=O)(=O)Nc3ccc4c(c3)CCC4)ccc2N1`?
TDP1 inh: -0.9%

What do the screens show for `O=[N+]([O-])c1cc(-c2nc(-c3ccccc3)no2)ccc1NC1CCCC1`?
Pol eta inh-1: -5.5%; POLI inh: -4.3%; POLB inh: 5.6%; Pol kappa inh-1: -21.0%; TDP1 inh: 2.9%

Results for O=C(O)c1ccc(N2C(=O)c3cccc4c(C(=O)O)ccc(c34)C2=O)cc1 ?
Pol eta inh-1: 3.55µM*; POLI inh: 8.91µM*; POLB inh: 6.31µM*; Pol kappa inh-1: 20µM*; TDP1 inh: 2.82µM*; PGK validate: 16.3µM*; Pol iota confirm: 15*; Pol eta inh-2: 3.38*

Results for CCOC(=O)Cc1cc(=O)n2[nH]c(C)c(-c3ccccc3)c2n1 ?
Pol eta inh-1: 4.9%; POLI inh: inconclusive; POLB inh: inconclusive; Pol kappa inh-1: inconclusive; TDP1 inh: 9.9%

What do the screens show for `Cc1noc2nc(C(=O)O)nc(N3CCCCC3)c12`?
Pol eta inh-1: -11.6%; POLI inh: -9.3%; POLB inh: 25.8%; Pol kappa inh-1: 3.3%; TDP1 inh: 2.9%

How did CCc1ccc(S(=O)(=O)c2nnn3c2nc(N(CC)Cc2ccccc2)c2cc(Cl)ccc23)cc1 do in these assays?
Pol eta inh-1: -14.7%; POLI inh: 29.5%; POLB inh: 1.1%; Pol kappa inh-1: -10.7%; TDP1 inh: -3.9%

How did O/C=c1\ccc2cccc3nc(C(F)(F)F)nc1c23 do in these assays?
Pol eta inh-1: 25.1µM*; POLI inh: 0.891µM*; POLB inh: 3.16µM*; Pol kappa inh-1: inconclusive; Pol iota confirm: 67*; Pol kappa inh-2: inconclusive; Pol eta inh-2: 47.8*

Results for COc1ccc(C2=Nn3c(nnc3-c3ccccc3C)SC2)cc1OC ?
TDP1 inh: 8.5%

Screening results: PubChem BioAssay, National Center for Advancing Translational Sciences (NCATS)
